The record followed here is PubChem BioAssay (NCATS).

Where “and” joins values, the source holds several entries; their conditions need not be identical. Equal values may be shown once. Records with an inconclusive call do not appear. Calls of active or inactive are those of the source. Unless noted, the call rests on the fitted dose curve; in most records, active means well fitted curve in the direction sought with a large enough effect; inconclusive means small, poorly fitted or top-dose-only effect, or another doubt; inactive means no such curve, though single readings can be large; an effect the other way counts as inactive or inconclusive.

The target of test [1] is Alpha-galactosidase A (Homo sapiens) (UniProt P06280). The experiment in a line: Counterscreen for Glucocerebrosidase Inhibitors: qHTS Assay for Human alpha-Galactosidase at pH 4.5 (AID 992). Further: 0% is about no effect. In outline: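 Each compound is preincubated briefly with 2 nM enzyme before substrate addition (80 uM); plates then sit 20 min at ambient temperature, are quenched with 1M NaOH/1M glycine, and read fluorometrically.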
For orientation: Counterscreens check selectivity or assay interference.

The target of test [2] is alpha-glucosidase (Oryza sativa, rice) (UniProt Q653V4). The experiment in a line: Counterscreen for Glucocerebrosidase Inhibitors: qHTS Assay for Rice alpha-Glucosidase at pH 5.0 (AID 997).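 Further: 0% = full activity with enzyme and -100% = basal without enzyme.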 In a few lines: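 Endpoint fluorogenic assay at pH 5.0: compounds (0.7 nM to 77 uM) titrated against 4 nM rice enzyme and 400 uM 4-MU-alpha-glucoside for 20 min at room temperature; NaOH/glycine stop, read ex 365/em 440 nm, Hill-fitted AC50.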

Test [3] in a line: qHTS Assay for Lipid Storage Modulators (AID 1519; calls by dose curve; on activity change, negative = inhibition: on the % scale 0 is the no-effect control and ±100 the full control effect). The note with it: Drosophila S3 cells, BODIPY lipid droplet/cell ratio, laser cytometry, cells loaded with oleic acid. In outline:
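Cells seeded at 5,000 per well were treated with compounds over a concentration series and loaded with oleic acid (400 uM, as added). Lipid droplet fluorescence (488 nm excitation, 500-530 nm channel) was read by laser-scanning cytometry and normalized to 20 uM Triacsin C.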

In test [4] the target is DNA repair nuclease/redox regulator APEX1 (Homo sapiens) (UniProt P27695). The experiment in a line: qHTS Validation Assay for Inhibitors of the Human Apurinic/apyrimidinic Endonuclease 1 (APE1) (AID 1705;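 further: TAMRA fluorescence gain over two minutes as APE1 cuts a quenched THF abasic duplex; on the % scale 0 is the no-effect control and ±100 the full control effect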). In outline:
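Human APE1 was preincubated with compound for 15 min at room temperature, then 50 nM (final) THF-abasic double-stranded DNA substrate bearing 5'-TAMRA and 3'-BHQ-2 was added. Incision-driven fluorescence rise (ex 525/em 598 nm) was read kinetically.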
(In general: In qHTS, concentration-response curves come from the screen itself.)

Test [5] is described as follows: Counterscreen for APE1 Inhibitors: Fluorescent Dye Displacement Validation Assay (AID 1707).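 Further: plate controls were ThO with dsDNA and no compound for no effect and ThO without dsDNA for full effect.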 In outline: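 Loss of Thiazole Orange fluorescence marks promiscuous DNA binders. The dye (250 nM) is mixed with 50 nM abasic-site dsDNA in pH7.5 Tris buffer containing MgCl2, then compounds are added and emission is read once.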
A short description of test [6]: qHTS for differential inhibitors of proliferation of Plasmodium falciparum line 7G8 (AID 1815).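 Further: parasite growth measured after three days of incubation; plate controls were vehicle wells for no effect and reference inhibitor wells for full effect.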
Test [7] can be described thus: Cell Viability - LYMP2-007 (AID 979).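 Further: cells exposed to compound for 24 h before reading; 0% = DMSO only and the negative end = 92 µM tetraoctylammonium bromide; nearly all actives have a fitted effect of over 60% in size.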 In a few lines: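 Cells are seeded at 2500 per well and rested 5 hr. Compounds are then added over a concentration series for 24 hr at 37 C. CellTiter-Glo is added for 30 min at room temperature before luminescence reading.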
Test [8] can be described thus: Cell Viability - LYMP2-008 (AID 980).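 Further: cells exposed to compound for 24 h at 37 °C; on the % scale 0 is the no-effect control and ±100 the full control effect; nearly all actives have a fitted effect of over 60% in size.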 In outline:
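Cells seeded at 2500/well and rested 5 hr at 37 C; compounds added over a concentration range and incubated 24 hr at 37 C; CellTiter-Glo added, 30 min at room temperature; luminescence read and AC50 fitted with Hill model.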

The nature of test [9]: Cell Viability - LYMP2-010 (AID 981).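 Further: cells exposed to compound for 24 hours at 37 °C; on the % scale 0 is the no-effect control and ±100 the full control effect; nearly all actives have a fitted effect of over 55% in size.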 In outline: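 Steps: seed 2500 LYMP2-010 cells per well; incubate 5 hr at 37 C; add compound; incubate 24 hr at 37 C; add CellTiter-Glo, wait 30 min at room temperature; read luminescence. Concentration-response fitted to Hill equation for AC50.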
Test [10] can be described thus: Cell Viability - LYMP2-012 (AID 982).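 Further: cellular ATP by luciferase luminescence where a drop means cytotoxicity; cells exposed to compound for one day before reading; 0% = DMSO only and full loss = 92 µM tetraoctylammonium bromide; nearly all actives have a fitted effect of over 55% in size.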
Test [11] in a line: Cell Viability - LYMP2-014 (AID 983).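 Further: cells exposed to compound for 24 h at 37 °C; plate controls were DMSO only for no effect and 92 µM tetraoctylammonium bromide for full effect; nearly all actives have a fitted effect of over 50% in size.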 In outline:
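Cells are plated at 2500/well and left 5 hr at 37 C. Compounds are added across a concentration range and incubated 24 hr at 37 C in complete medium. CellTiter-Glo is added, and luminescence is read after 30 min at room temperature.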

A short description of test [12]: Cell Viability - LYMP2-016 (AID 984).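 Further: cells exposed to compound for 24 hours at 37 °C; on the % scale 0 is the no-effect control and ±100 the full control effect; nearly all actives have a fitted effect of over 55% in size.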 In outline:
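Human lymphoblastoid cells (LYMP2-016), 2500/well in complete medium, preincubated 5 hr at 37 C, then compound-treated 24 hr at 37 C. Intracellular ATP read by CellTiter-Glo luminescence after 30 min at room temperature; AC50 from Hill-equation concentration-response fits.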

Test [13] can be described thus: Cell Viability - LYMP2-018 (AID 985).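 Further: compound exposure lasted 24 hr at 37 °C; plate controls were DMSO only for no effect and tetraoctylammonium bromide at 92 µM for full effect; nearly all actives have a fitted effect of over 50% in size.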 In outline: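 Seed 2500 lymphoblastoid cells per well, incubate 5 hr at 37 C, add compound and incubate 24 hr at 37 C, add CellTiter-Glo, wait 30 min at room temperature, then read luminescence.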
Test [14] is described as follows: Cell Viability - LYMP2-020 (AID 986).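 Further: cells exposed to compound for 24 h at 37 °C; plate controls were DMSO only for no effect and tetraoctylammonium bromide at 92 µM for full effect; nearly all actives have a fitted effect of over 55% in size.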 In a few lines: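 Seed 2500 cells per well and incubate 5 hr at 37 C. Add compounds at a concentration series and incubate 24 hr at 37 C. Add CellTiter-Glo, wait 30 min at RT, read luminescence, and fit a Hill curve for AC50.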
Test [15] in a line: Cell Viability - LYMP2-022 (AID 987). In outline: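 Cells were seeded at 2500 per well, rested 5 hr at 37 C, and treated with titrated compounds for 24 hr at 37 C. Cellular ATP was then quantified by luciferase luminescence, and AC50 values were derived from Hill-modelled concentration-response curves.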
Test [16] in a line: Cell Viability - LYMP2-024 (AID 988).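 Further: plate controls were DMSO only for no effect and 92 µM tetraoctylammonium bromide for full effect; nearly all actives have a fitted effect of over 60% in size.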 In outline:
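qHTS cytotoxicity, human lymphoblastoid line, complete medium; 24 h cpd treatment, 37 C; CellTiter-Glo ATP luminescence readout; tetraoctylammonium bromide positive control; AC50 via Hill fit.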

A short description of test [17]: Cell Viability - LYMP2-026 (AID 989).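 Further: cells exposed to compound for 24 h at 37 °C; on the % scale 0 is the no-effect control and ±100 the full control effect; nearly all actives have a fitted effect of over 50% in size.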 In a few lines: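 Cells are seeded at 2500 per well and held 5 hr at 37 C. Compounds are added in concentration series for 24 hr, then CellTiter-Glo reagent is applied and luminescence read.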
A short description of test [18]: Cell Viability - LYMP1-002 - Assay at 24 hr (AID 993). Further: on the % scale 0 is the no-effect control and ±100 the full control effect. In outline: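 Acute toxicity is measured as concentration-dependent loss of cellular ATP in a human lymphoblastoid line (Coriell LYMP1-002) after 24 h treatment in complete medium. ATP is quantified by luciferase luminescence and AC50 derived by Hill modelling.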
A short description of test [19]: Cell Viability - LYMP1-002 - Assay at 40 hr (AID 994).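 Further: 0% = DMSO only and full inhibition = 92 µM tetraoctylammonium bromide; nearly all actives have a fitted effect of over 60% in size.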 In outline:
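Cells are plated at 2500 per well and rested 5 hr at 37 C. Compounds are added and incubated 40 hr at 37 C. CellTiter-Glo reagent is added for 30 min at room temperature before luminescence is read.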

[20] abbreviates: measured here: cell count channel max response.
The mark [21] stands for this setting: measured here: lipid channel max response.

Sequence of Alpha-galactosidase A (Homo sapiens) (P06280 whole entry, looked up): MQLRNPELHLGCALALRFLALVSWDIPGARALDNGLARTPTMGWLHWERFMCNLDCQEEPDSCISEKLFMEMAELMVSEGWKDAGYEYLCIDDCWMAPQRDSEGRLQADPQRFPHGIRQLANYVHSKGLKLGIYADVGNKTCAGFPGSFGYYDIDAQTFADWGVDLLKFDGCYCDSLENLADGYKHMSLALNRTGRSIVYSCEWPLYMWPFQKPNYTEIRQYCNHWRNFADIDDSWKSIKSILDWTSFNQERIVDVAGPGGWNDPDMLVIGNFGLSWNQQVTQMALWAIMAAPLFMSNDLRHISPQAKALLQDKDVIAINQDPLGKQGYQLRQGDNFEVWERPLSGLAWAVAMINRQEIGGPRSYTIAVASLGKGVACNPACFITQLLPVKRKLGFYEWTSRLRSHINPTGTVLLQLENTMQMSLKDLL
Sequence of DNA repair nuclease/redox regulator APEX1 (Homo sapiens) (P27695 whole entry, looked up): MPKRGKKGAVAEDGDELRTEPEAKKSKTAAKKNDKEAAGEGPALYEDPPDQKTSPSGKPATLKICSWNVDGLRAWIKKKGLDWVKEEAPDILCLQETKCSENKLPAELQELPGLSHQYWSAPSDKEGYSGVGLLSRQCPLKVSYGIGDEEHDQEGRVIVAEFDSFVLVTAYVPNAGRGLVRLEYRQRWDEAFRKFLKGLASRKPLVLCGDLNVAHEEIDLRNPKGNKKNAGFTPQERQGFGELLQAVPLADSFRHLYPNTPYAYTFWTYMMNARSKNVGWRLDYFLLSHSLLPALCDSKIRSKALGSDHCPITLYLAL

Turning to `NC(N)=NCc1cccc(I)c1`, the compound was called inactive in test [1], in test [2], in test [5] and in test [6]. Further, in [3] (at 57.5 µM (top of the series)), the activity change, negative = inhibition was 3.74% (inactive). In addition, the values for the max response in test [3] (setting [20]) and in [3] (setting [21]) were -19.1% and -12.1%, respectively. Moreover, the Potency result in [4] is “inactive”.
`CNCCc1ccccn1`: the activity change, negative = inhibition is -0.261% (inactive) in test [3] (at 25.7 µM (top of the series)) and 1.62% (inactive) in test [3] (at 57.5 µM (top of the series)). The max response in test [3] (setting [20]) was 0.592% and 17.8%; in test [3] (setting [21]) it was 1.76% and 22.8%.
On to `COc1cc(N)c(Cl)cc1C(=O)NC1CCN(Cc2ccccc2)CC1`, for which the figures for the activity change, negative = inhibition in test [3] (at 25.7 µM (top of the series)) and in test [3] (at 57.5 µM (top of the series)) were 0.953% (inactive) and 9.3% (inactive), respectively. In addition, the max response in test [3] (setting [20]) is -2.73% and -2.52%; in test [3] (setting [21]), -0.303% and 10.6%.
In the case of `CN(C)CCOC(=O)C(c1ccccc1)C1(O)CCCC1` (configuration not stated), the activity change, negative = inhibition in [3] (at 57.5 µM (top of the series)) was 8.35% (inactive). For the same compound, the max response was determined as 13.8% in test [3] (setting [20]) and 27.5% in test [3] (setting [21]).
For the compound `O=C(CCCN1CC=C(n2c(=O)[nH]c3ccccc32)CC1)c1ccc(F)cc1`, the activity change, negative = inhibition was 1.32% (inactive) in test [3] (at 25.7 µM (top of the series)) and 14.6% (inactive) in test [3] (at 57.5 µM (top of the series)). Further, the max response is -13.4% and 7.49% in [3] (setting [20]); -9.23% and 27.6% in test [3] (setting [21]).
For the compound `CN1CCC[C@@H]1CCO[C@](C)(c1ccccc1)c1ccc(Cl)cc1`, the result in [1] and in test [2] was inactive. The activity change, negative = inhibition in test [3] (at 25.7 µM (top of the series)) is -6.95% (inactive). The max response in [3] (setting [20]) is -6.75%; in test [3] (setting [21]), -13.1%.
With `CCCN(CCC)S(=O)(=O)c1ccc(C(=O)O)cc1`, the compound was called inactive in test [7], in test [8], in [9], in test [10], in [11] and in test [12]. Also, the compound was called inactive in test [15], in [17] and in test [18]. Also, the Potency result in test [13], in test [14], in test [16] and in [19] was “inactive” in each case. The activity change, negative = inhibition in test [3] (at 25.7 µM (top of the series)) was -2.1% (inactive); in [3] (at 57.5 µM (top of the series)) it was 1.2% (inactive). The max response in test [3] (setting [20]) was 0.958% and 6.83%; in test [3] (setting [21]) it was 0.939% and 10.4%.
Consider `COc1ccc(C(=O)c2ccccc2)c(O)c1`, for which the call in [7], in [8], in test [9], in [10], in [11] and in test [12] was inactive. Further, the outcome in test [15], in [17] and in test [18] was inactive. For the same compound, the Potency result in test [13], in [14], in test [16] and in test [19] was “inactive” throughout. The activity change, negative = inhibition in test [3] (at 25.7 µM (top of the series)) is -0.0822% (inactive); in [3] (at 57.5 µM (top of the series)) it was 9.05% (inactive). Besides, the max response was -14% and -2.88% in test [3] (setting [20]); -14.1% and 8.45% in test [3] (setting [21]).
Consider `NS(=O)(=O)Cc1noc2ccccc12`, for which the outcome in [1] and in test [2] was inactive.
As for `OC[C@H]1O[C@@H]2O[C@H]3[C@H](O)[C@@H](O)[C@@H](O[C@H]4[C@H](O)[C@@H](O)[C@@H](O[C@H]5[C@H](O)[C@@H](O)[C@@H](O[C@H]6[C@H](O)[C@@H](O)[C@@H](O[C@H]7[C@H](O)[C@@H](O)[C@@H](O[C@H]8[C@H](O)[C@@H](O)[C@@H](O[C@H]1[C@H](O)[C@H]2O)O[C@@H]8CO)O[C@@H]7CO)O[C@@H]6CO)O[C@@H]5CO)O[C@@H]4CO)O[C@@H]3CO`, the compound was called inactive in [7], in test [8], in [9], in test [10], in test [11] and in [12]. Besides, the compound was classed as inactive in test [15], in test [17] and in [18]. Besides, the Potency result in test [13], in test [14], in test [16] and in [19] was “inactive” in each case.
Turning to `CCOc1ccc(NC(C)=O)cc1`, the compound was classed as inactive in [7], in test [8], in [9], in test [10], in test [11] and in [12]. The compound was called inactive in [15], in test [17] and in test [18]. Further, the Potency result in test [13], in test [14], in test [16] and in test [19] was “inactive” in each case. In addition, the activity change, negative = inhibition in test [3] (at 25.7 µM (top of the series)) was -1.03% (inactive). Also, the max response in [3] (setting [20]) is 1.01%; in test [3] (setting [21]), -4.32%.
For `CCN(CC)CCNC(=O)c1cc(Br)c(N)cc1OC`, the activity change, negative = inhibition in test [3] (at 25.7 µM (top of the series)) is -3.04% (inactive); in test [3] (at 57.5 µM (top of the series)), 5.14% (inactive). The max response is -6.94% and 12.8% in [3] (setting [20]); -8.36% and 21.9% in test [3] (setting [21]).
